From PubChem BioAssay
Calls of active or inactive are those of the source.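 Rule for the calls, unless noted: active = NADPH fluorescence slope more negative than the mean of all samples by about 3 SD, 99.7% confidence; inactive = the rest.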

Assays:
[1] = inhibitors of TNFa-induced NFkB p65 translocation, primary screen, imaging, HUVEC, MLSMR starter and 10KST1 sets (AID 438;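 active = inhibition above 20% together with a positive visual image hit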;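 note: compound added about 3h40 before a 20 min TNFalpha stimulation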;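 for inhibition: signal is the nuclear over cytoplasmic p65 intensity ratio per well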); settings: HUVEC TNFa-induced p65 nuclear translocation; cell count: measured here: nuclei count (cytotoxicity indicator), at 2.08 µM; inhibition: at 2 µM, stronger effect = higher value, 0% TNFa-plus-vehicle, 100% no-TNFa wells
[2] = endothelial E-selectin expression blockers – imaging, HUVEC, immunofluorescence, MLSMR starter and 10KST1 sets, primary screen (AID 487;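 active = visually confirmed hit in the image check and inhibition above 20%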;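 for inhibition: signal is fraction of cell area covered by stained E-selectin grains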;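 for nuclei count: 100% = median nuclei count of all wells on the same plate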); settings: HUVEC TNFalpha-induced E-selectin immunofluorescence imaging, at 2 µM; inhibition: stronger effect = higher value; nuclei count: measured here: cell number, toxicity
[3] = Primary imaging screen for DUSP6 inhibitors that restore phospho-Erk in transfected HeLa cells, chemical complementation (AID 609;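 active = compounds giving at least 50% inhibition in the cell-based MKP-3 phosphatase rescue imaging test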;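 for inhibition: phospho-Erk level distribution per well compared with pooled transfected vehicle control wells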); settings: HeLa MKP-3 transfected, phospho-Erk imaging KS statistic, at 10 µM, cells stimulated with TPA for 15 min
[4] = molecular target: Dual specificity protein phosphatase 6 (Homo sapiens) (UniProt Q16828); assay: as above; settings: HeLa MKP-3 transfected, phospho-Erk imaging KS statistic; at 10 µM; stronger effect = higher value; cells stimulated with TPA for 15 min
[5] = molecular target: Voltage-gated potassium channel subunit beta-2 (Rattus norvegicus) (UniProt P62483); assay: inhibitors of rat Kvbeta2 reductase activity – biochemical, NADPH fluorescence, primary screen (AID 622;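 active = fluorescence slope higher than the sample average by over 3 SD, cut at about -0.22 in these data, passing the limit was not always enough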;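 note: slope of raw intensity against log time taken from 70 to 1610 s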); settings: recombinant KvBeta, 4-cyanobenzaldehyde reduction, at 10 µM, stronger effect = higher value
[6] = molecular target: Voltage-gated potassium channel subunit beta-2 (Rattus norvegicus) (UniProt P62483); assay: enhancers of rat Kvbeta2 NADPH turnover – biochemical, NADPH fluorescence, primary screen (AID 623); settings: Recombinant KvBeta, NADPH fluorescence decrease slope, 10 min; at 10 µM; stronger effect = lower value;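 note: fluorescence intensity change per second fitted from 20 to 320 s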
[7] = molecular target: Muscarinic acetylcholine receptor M4 (Homo sapiens) (UniProt P08173); assay: M4-linked GIRK flux change, two-sided – cell-based, HEK293 M4/GIRK, thallium flux, BTC-AM, M4 allosteric agonist project, primary screen (AID 625;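 active = fluorescence slope after compound addition differing from the mean of all tested samples at 99.7% confidence, mostly higher but some lower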;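 note: thallium influx through GIRK channels coupled to M4 in HEK293 cells with BTC-AM dye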); settings: at 10 µM, actives lie on both sides
[8] = inhibitors of larval lipid processing in zebrafish, primary screen, whole organism, PED6 fluorescence, gall bladder and intestine (AID 686;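 active = a full or partial loss of lipid-probe fluorescence in the fish gall bladder, intestine or both, judged by eye; inactive = no fluorescence loss, or compound toxic to the fish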;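 note: larvae 5 to 7 days old with five fish per well; signal comes from phospholipase A2 cleavage of quenched PED6 carried via bile; overnight exposure to compound and PED6 before scoring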); settings: Zebrafish larvae PED6 lipid processing, fluorescence scoring; screened at 20 µM (by protocol)
[9] = loss of swimming-algae plug formation – whole organism, Chlamydomonas reinhardtii, WT vs cilia-less mutant, absorbance, 96-well, primary screen (AID 463189;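 active = inhibition at or above 50% relative to wild type and mutant plate controls; inactive = inhibition below 50%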;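 note: 0% = wild type cc124 cells in DMSO and 100% = ciliumless bld1 mutant cells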); settings: Chlamydomonas reinhardtii gravitaxis, OD600 absorbance, 2 days; at 10 µM; stronger effect = higher value
[10] = molecular target: Alpha-2C adrenergic receptor (Homo sapiens) (UniProt P18825); assay: compounds altering alpha2C-coupled GIRK flux – cell-based, HEK293 alpha2C/GIRK1/2, thallium flux, primary screen (AID 624;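 active = fluorescence slope after compound addition differing from the mean of all screened samples at 99.7% confidence, in either direction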;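 note: slope of fluorescence ratio to pre-addition baseline per second over 15 to 24 s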); settings: thallium flux BTC fluorescence, at 10 µM, actives lie on both sides
[11] = measured here: cell density z-score
[12] = measured here: nuclear c-Myc green intensity z-score
[13] = measured here: nuclear pErk red intensity z-score, stronger effect = higher value

Chain of Alpha-2C adrenergic receptor (Homo sapiens) (P18825 whole entry, looked up): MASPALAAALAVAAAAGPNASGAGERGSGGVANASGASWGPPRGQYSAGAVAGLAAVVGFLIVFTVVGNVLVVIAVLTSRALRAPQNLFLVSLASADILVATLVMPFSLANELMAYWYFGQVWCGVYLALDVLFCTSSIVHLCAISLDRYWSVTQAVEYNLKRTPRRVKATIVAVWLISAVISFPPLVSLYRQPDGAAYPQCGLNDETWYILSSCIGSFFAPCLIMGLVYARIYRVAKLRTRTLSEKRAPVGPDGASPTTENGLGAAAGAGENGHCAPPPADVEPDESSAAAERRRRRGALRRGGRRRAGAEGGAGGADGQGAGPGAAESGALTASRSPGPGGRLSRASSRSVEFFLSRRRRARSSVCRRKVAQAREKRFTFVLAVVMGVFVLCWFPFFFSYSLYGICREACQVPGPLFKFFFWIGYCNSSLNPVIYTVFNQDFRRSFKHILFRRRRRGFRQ
Chain of Dual specificity protein phosphatase 6 (Homo sapiens) (Q16828 whole entry, looked up): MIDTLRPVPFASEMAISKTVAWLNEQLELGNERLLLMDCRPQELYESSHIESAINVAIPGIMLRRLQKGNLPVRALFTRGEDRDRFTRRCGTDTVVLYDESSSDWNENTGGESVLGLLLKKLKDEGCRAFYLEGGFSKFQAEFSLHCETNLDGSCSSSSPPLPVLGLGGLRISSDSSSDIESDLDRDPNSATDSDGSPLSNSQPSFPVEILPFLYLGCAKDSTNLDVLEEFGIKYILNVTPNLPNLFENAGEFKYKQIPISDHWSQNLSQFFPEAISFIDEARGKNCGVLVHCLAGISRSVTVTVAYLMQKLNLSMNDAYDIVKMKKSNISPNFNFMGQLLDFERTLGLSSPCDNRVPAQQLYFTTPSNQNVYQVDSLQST
Chain of Muscarinic acetylcholine receptor M4 (Homo sapiens) (P08173 whole entry, looked up): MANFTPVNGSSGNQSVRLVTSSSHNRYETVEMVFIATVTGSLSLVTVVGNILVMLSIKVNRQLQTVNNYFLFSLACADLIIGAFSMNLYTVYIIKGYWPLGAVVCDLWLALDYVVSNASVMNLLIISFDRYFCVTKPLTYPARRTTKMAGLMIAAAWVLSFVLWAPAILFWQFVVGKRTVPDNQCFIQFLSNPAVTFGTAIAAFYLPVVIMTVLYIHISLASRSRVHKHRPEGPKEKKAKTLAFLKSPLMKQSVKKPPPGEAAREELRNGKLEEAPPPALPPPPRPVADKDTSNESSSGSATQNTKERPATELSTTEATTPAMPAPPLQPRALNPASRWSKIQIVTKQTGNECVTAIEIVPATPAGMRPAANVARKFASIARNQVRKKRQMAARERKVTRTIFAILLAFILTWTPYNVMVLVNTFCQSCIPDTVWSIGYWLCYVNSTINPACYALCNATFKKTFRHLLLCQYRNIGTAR
Chain of Voltage-gated potassium channel subunit beta-2 (Rattus norvegicus) (P62483 whole entry, looked up): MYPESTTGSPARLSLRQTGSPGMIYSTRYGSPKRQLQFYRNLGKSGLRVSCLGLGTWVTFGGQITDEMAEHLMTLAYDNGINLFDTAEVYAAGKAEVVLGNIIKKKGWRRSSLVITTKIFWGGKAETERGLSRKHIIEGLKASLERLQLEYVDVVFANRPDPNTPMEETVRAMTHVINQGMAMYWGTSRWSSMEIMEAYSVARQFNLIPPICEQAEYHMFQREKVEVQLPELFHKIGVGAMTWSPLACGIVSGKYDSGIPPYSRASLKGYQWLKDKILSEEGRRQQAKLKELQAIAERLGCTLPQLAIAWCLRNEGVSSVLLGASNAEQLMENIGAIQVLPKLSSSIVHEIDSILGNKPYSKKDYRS

Row | SMILES | cell count [1] | inhibition [1] | inhibition [2] | nuclei count [2] [%] | z-score [3, 11] | z-score [3, 12] | z-score [3, 13] | inhibition [4] | fluorescence slope [5] | NADPH fluorescence slope [6] | fluorescence slope [7] | outcome [8] | inhibition [9] | slope [10]
1 | COC(=O)CSc1ncnc2c1sc1nc(-c3ccco3)c3c(c12)CC(C)(C)OC3 | 514 | -12.6% (inactive) | -71.6% (inactive) | 130 | -0.117 | 0.288 | -0.223 | 9.91% (inactive) | -0.364 (inactive) | -2e-06 (inactive) | 0.00608 (inactive) | inactive | -8.07% (inactive) | 
2 | CC1CN(C2CCN(C(=O)c3ccccc3)CC2)CC(C)O1 (stereo unspecified) | 391 | -25.6% (inactive) |  | 174 | 1.48 | -0.00638 | -0.737 | -0.159% (inactive) | -0.395 (inactive) | -3.8e-05 (inactive) |  | inactive | 4.48% (inactive) | 0.00679 (inactive)
3 | COc1ccc(-n2ccc(=O)c3c2CCCC3=O)cc1 | 538 | -18% (inactive) | -24.2% (inactive) | 175 | 0.411 | 1.24 | 0.919 | -3.97% (inactive) | -0.383 (inactive) | -5.1e-05 (inactive) | 0.00531 (inactive) | inactive | -7.89% (inactive) | 
4 | Cc1[nH]c(=O)[nH]c(=O)c1S(=O)(=O)N1CCCC1 | 473 | -7.5% (inactive) | -107% (inactive) | 116 | -1.16 | 0.0534 | 0.397 | -3.98% (inactive) | -0.476 (inactive) | -0.000255 (inactive) |  | inactive | -0.601% (inactive) | 0.00533 (inactive)
5 | O=C(NC1CCCCC1)Nn1c(-c2ccccc2)nc2ccccc2c1=O | 695 | -7.6% (inactive) | -60.6% (inactive) | 203 | -0.332 | -0.26 | 0.432 | -9.53% (inactive) | -0.473 (inactive) | -0.000129 (inactive) | 0.00473 (inactive) | inactive | 2.04% (inactive) | 
6 | CC1(C)Cc2c(c(-c3ccccc3)[nH]c(=O)c2C#N)CS1 | 499 | -15.7% (inactive) | -47.8% (inactive) | 131 | 1.65 | -1.74 | -0.608 | 14.7% (inactive) | -0.426 (inactive) | -2.8e-05 (inactive) | 0.0044 (inactive) | inactive | -6.24% (inactive) | 
7 | CC1(C)CC(=O)C2=C(C1)OC(N)=C(C#N)[C@@]21C(=O)N(CC(N)=O)c2ccccc21 | 375 | -8% (inactive) | -63.6% (inactive) | 114 | 0.0987 | 0.575 | -0.037 | -3.95% (inactive) | -0.464 (inactive) | -2e-05 (inactive) | 0.00604 (inactive) | inactive | -3.87% (inactive) | 
8 | O=C1CCC(=O)N1CN(Cc1ccco1)CN1C(=O)CCC1=O | 512 | -4.8% (inactive) | -33.2% (inactive) | 158 | 2.24 | -1.47 | 0.89 | 37.7% (inactive) | -0.376 (inactive) | -1.3e-05 (inactive) | 0.00674 (inactive) | inactive | 13.2% (inactive) | 
9 | CC(C)(C)c1nnc2sc(SCC(=O)c3ccccc3)nn2c1=O | 619 | 3.4% (inactive) | -55% (inactive) | 105 | -1.21 | -0.101 | 1.16 | -7.67% (inactive) | -0.455 (inactive) | -6.8e-05 (inactive) | 0.00537 (inactive) | inactive | 11.5% (inactive) | 
10 | O=C(O)c1c[nH]c2ccc(S(=O)(=O)N3CCOCC3)cc12 | 597 | -4.4% (inactive) | -208% (inactive) | 144 | -0.324 | -1.59 | 0.18 | 5.42% (inactive) | -0.496 (inactive) | -6.6e-05 (inactive) | 0.00433 (inactive) | inactive | 8.59% (inactive) | 
11 | N#C/C(C(=O)NCc1ccccc1)=C1\SC(CCO)C(=O)N1c1ccccc1 (stereo unspecified) | 501 | -3.4% (inactive) | -97.3% (inactive) | 120 | 0.0433 | 1.04 | -2.12 | 5.42% (inactive) | -0.429 (inactive) | -1.4e-05 (inactive) | 0.00513 (inactive) | inactive | -13.8% (inactive) | 
12 | CCCc1nnc(NC(=O)c2c(O)c3c([nH]c2=O)CCCC3)s1 | 312 | -15.5% (inactive) | -42.9% (inactive) | 134 | -0.253 | -0.454 | -0.547 | 17.5% (inactive) | -0.423 (inactive) | -3.6e-05 (inactive) |  | inactive | 14% (inactive) | 0.00662 (inactive)
13 | CCCc1nc(NC2CCCCC2)c(C#N)c2c1COC(C)(C)C2 | 517 | -11.1% (inactive) | -55.9% (inactive) | 114 | -0.306 | -0.0962 | -0.825 | -3.95% (inactive) | -0.492 (inactive) | -6.5e-05 (inactive) | 0.00613 (inactive) | inactive | -12.9% (inactive) | 
14 | N#Cc1nc(-c2cccs2)oc1NCCN1CCOCC1 | 666 | 6.6% (inactive) | -60.7% (inactive) | 146 | 0.927 | 0.0167 | -0.446 | 10.9% (inactive) | -0.0476 (inactive) | -2.5e-05 (inactive) | 0.00626 (inactive) | inactive | 6.5% (inactive) | 
15 | COC(=O)C1=C(C)N=C2SC(C)C(=O)N2C1c1ccc(C(=O)OC)cc1 (stereo unspecified) | 746 | -2.4% (inactive) | -42.3% (inactive) | 164 | 0.938 | -0.219 | -3.03 | 9.61% (inactive) | -0.448 (inactive) | -4.8e-05 (inactive) | 0.00486 (inactive) | inactive | 1.12% (inactive) | 
16 | CCOC(=O)c1c(C)[nH]c(/C(C)=N/O)c1C | 668 | -10.2% (inactive) | -400% (inactive) | 161 | -0.0773 | -1.42 | -0.664 | 1.12% (inactive) | -0.526 (inactive) | -3.4e-05 (inactive) | 0.00562 (inactive) | inactive | 87.2% (active) | 
17 | CC(NC(=O)NC(N)=O)(C(F)(F)F)C(F)(F)F | 674 | 6.8% (inactive) | -84.9% (inactive) | 109 | 0.562 | 0.75 | 0.26 | 13.9% (inactive) | -0.534 (inactive) | -1.1e-05 (inactive) | 0.00493 (inactive) | inactive | 21.5% (inactive) | 
18 | CCN1CCc2c(C#N)c(N3CCOCC3)nc(NCCO)c2C1 | 566 | -9.7% (inactive) | -122% (inactive) | 151 | 1.19 | -1.68 | -1.24 | -9.53% (inactive) | -0.456 (inactive) | -9.7e-05 (inactive) | 0.0043 (inactive) | inactive | -3.77% (inactive) | 
19 | Cn1c(=O)c2c(nc(NCC(O)CO)n2CCc2ccccc2)n(C)c1=O (stereo unspecified) | 693 | 2% (inactive) | -108% (inactive) | 172 | 0.322 | -1.96 | -0.0564 | 19.8% (inactive) | -0.483 (inactive) | -1e-05 (inactive) | 0.00665 (inactive) | inactive | 24.7% (inactive) | 
20 | c1ccc(CSc2nnc(SCc3ccccn3)s2)nc1 | 352 | -20.9% (inactive) |  | 173 | 1.06 | -1.17 | 0.36 | 3.66% (inactive) | -0.405 (inactive) | -5.6e-05 (inactive) |  | inactive | -2.59% (inactive) | 0.00665 (inactive)
21 | CCC(NC(=O)Nc1ccc(O)cc1)(C(F)(F)F)C(F)(F)F | 709 | -9.4% (inactive) | 18.3% (inactive) | 156 | -0.865 | 0.673 | 0.754 | -3.95% (inactive) | -0.448 (inactive) | -3.4e-05 (inactive) | 0.00524 (inactive) | inactive | 2.89% (inactive) | 
22 | C=CC(O)Cc1c(C)n[nH]c1C (stereo unspecified) | 656 | -7.1% (inactive) | -59.4% (inactive) | 167 | -1.01 | -0.115 | -0.502 | -9.66% (inactive) | -0.503 (inactive) | -6.2e-05 (inactive) | 0.00568 (inactive) | inactive | 11.7% (inactive) | 
23 | CCCSc1nnc2n(C)c(=O)c3c4c(sc3n12)CCC4 | 376 | -2.9% (inactive) | -11.1% (inactive) | 83.1 | -0.271 | -0.0406 | 0.896 | 9.42% (inactive) | -0.501 (inactive) | -7.9e-05 (inactive) | 0.00582 (inactive) | inactive | 62% (active) | 
24 | COC(=O)C(NC(C)=O)(Nc1nc2c(s1)CCCC2)C(F)(F)F (stereo unspecified) | 370 | -7.5% (inactive) | -63.7% (inactive) | 193 | 1.49 | 0.382 | -1.06 | 5.42% (inactive) | -0.414 (inactive) | -0.000114 (inactive) | 0.00554 (inactive) | inactive | -6.09% (inactive) | 
25 | Cc1ccc(Cn2ncc3c(N4CCN(c5ccc(C)cc5)CC4)ncnc32)cc1 | 548 | -0.1% (inactive) | 2.9% (inactive) | 164 | 0.777 | 0.779 | 1.42 | 17.8% (inactive) | -0.39 (inactive) | -5.3e-05 (inactive) | 0.00638 (inactive) | inactive | -10.9% (inactive) | 
26 | CCCCCCn1c(SCCN2CCOCC2)nc2c1c(=O)[nH]c(=O)n2C | 534 | -16.2% (inactive) | -9.8% (inactive) | 139 | 0.497 | 0.889 | 0.83 | 13.4% (inactive) | -0.409 (inactive) | -4.3e-05 (inactive) | 0.00545 (inactive) | inactive | 27.5% (inactive) | 
